Experimental findings from PubChem BioAssay (EPA / NIEHS) are described below.

The source made the active and inactive calls. Rule for the calls: active = hit-call score of the fitted dose curve at least 0.9, where 1 is the maximum; inactive = score below 0.9.

The experiment can be described thus: ATG_CMV_CIS: Attagene CIS-FACTORIAL HepG2 Assay for human CMV (Internal Marker) (AID 2282928).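 Note: endpoint acts as a background internal control marker rather than a target.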 The following applies: HepG2 CMV promoter reporter, transcription factor profiling; actives raise or lower the signal. As for the experimental part: ATG_CIS is a cell-based, multiplexed-readout assay that uses HepG2, a human liver cell line, with measurements taken at 24 hours after chemical dosing in a 24-well plate.ATG_CMV_CIS is one of 52 assay component(s) measured or calculated from the ATG_CIS assay. It is designed to make measurements of mRNA induction, a form of inducible reporter, as detected with fluorescence intensity signals by Reverse transcription polymerase chain reaction (RT-PCR) and Capillary electrophoresis technology.Data from the assay component ATG_CMV_CIS was analyzed into 1 assay endpoint. This assay endpoint, ATG_CMV_CIS, was analyzed with bidirectional fitting relative to DMSO as the negative control and baseline of activity. Using a type of inducible reporter, measures of mRNA for gain or loss-of-signal activity can be used to understand the background control at the transcription factor-level as they relate to the gene . Furthermore, this assay endpoint can be referred to as a secondary readout, because this assay has produced multiple assay endpoints where this one serves a background control function. To generalize the intended target to other relatable targets, this assay endpoint is annotated to the background measurement intended target family, where the subfamily is internal marker.
Human liver HepG2 cells are transiently transfected with multiple reporter transcription units (MRTUs) in 6-well plates using FuGene 6 reagent (Roche; 3 ml FuGene/1 mg DNA). The MRTU constructs are regulated by a cis-regulating element (promoter). […] A major difference between the CIS and TRANS system is that in CIS activities of endogenous TFs are measured, whereas the TRANS assay evaluates changes in activities of exogenous, chimeric NR-Gal4 proteins. […] At the end of 24 hour incubation, total RNA was isolated using TriZol reagent (Invitrogen). The isolated RNA is then reverse-transcribed using oligo(dT) primer and Mo-MLV reverse transcriptase (Invitrogen) with DNAse I (Ambion) treatment for 30 min. The one-tenth of the produced cDNA was amplified by PCR using Taq DNA polymerase (Invitrogen) and two reporter sequence-specific primers. The PCR products were fluorescently labeled by primer extension with 6-arboxyfluorescein (6-FAM) 5'-labeled reporter sequence-specific primer (2 min at 95 C, 20 s at 68 C and 10 min at 72 C) and these products were digested with 5U of HpaI (New England Biolabs) for 2h at 37 C. The fragments were purified using Qiaquick PCR columns (Qiagen), analyzed on an ABI 3130xL genetic analyzer (Applied Biosystems) with peak positions identified by using a set of X-rhodamine (ROX)-labeled MapMarker1000 molecular weight standards (BioVentures). The raw capillary electrophoresis data was processed using Attagraph software (Attagene).
Turning to `CC(=O)O[C@H]1C[C@@H]2CC[C@@]1(C)C2(C)C`, the outcome was inactive.

For orientation: AC50 means the midpoint of the concentration-response curve, whichever way the signal moves. `Clc1cc(Cl)c(-c2c(Cl)c(Cl)cc(Cl)c2Cl)cc1Cl`: the AC50 was 30.4 µM (active).

Consider `CCCCC1(COC(=O)CCC(=O)O)C(=O)N(c2ccccc2)N(c2ccccc2)C1=O`, for which the compound was classed as inactive.

With `CC(C)CCOC(=O)c1ccccc1`, the compound was classed as inactive.

Consider `Cc1ccc(S(N)(=O)=O)cc1`, for which the call was inactive.

In the case of `CCOC(=O)C(C#N)=C(c1ccccc1)c1ccccc1`, the outcome was inactive.

`COCCOCCOCCO`: the outcome was inactive.

Turning to `c1ccc(Oc2ccccc2)cc1`, the compound was called inactive.

With `Cc1ncc[nH]1`, the compound was called inactive.

For the compound `O=C1CCCC=CCCCCCCCCCC1`, the AC50 is 44.1 µM (active).

For the compound `C=CC(=O)OCCCC`, the call was inactive.

As for `COC(=O)c1ccc([N+](=O)[O-])cc1`, the compound was classed as inactive.

Regarding `CCCC(C)=O`, the compound was called inactive.

For `CS(=O)(=O)OCCCCOS(C)(=O)=O`, the compound was called inactive.

Turning to `CC(C)c1ccccc1O`, the result was inactive.

As to `COc1cc(CCC(C)=O)ccc1O`, the call was inactive.

Take `O=C1OC(=O)c2c(Br)c(Br)c(Br)c(Br)c21`: the outcome was inactive.

As to `CC(=O)CC(=O)Nc1ccccc1`, the compound was classed as inactive.

As for `O=C(Nc1ccc2c(c1)Cc1ccccc1-2)C(F)(F)F`, the result was inactive.

With `CCCCCCCCCC(C)C=O` (stereo not given), the call was inactive.

For the compound `C[C@H]1C[C@@H](O)CC(C)(C)C1`, the outcome was inactive.

As to `O=C(O)COCC(=O)O`, the compound was classed as inactive.

On to `CC(C)=CCCC(C)CC(=O)O` (stereo not given), for which the outcome was inactive.

For the compound `O=C(O)c1cccnc1C(=O)O`, the result was inactive.

With `C=C(C)C(=O)OCCOCCOCCOCCOC(=O)C(=C)C`, the compound was called inactive.

Consider `Nc1c(S(=O)(=O)O)cc(Br)c2c1C(=O)c1ccccc1C2=O`, for which the outcome was inactive.

`O=C(CC(=O)c1ccccc1)c1ccccc1`: the AC50 was 47.2 µM (active).

For `CCCCCCCCCCCC(=O)OC[C@@H](O)[C@H]1OC[C@H](O)[C@H]1O`, the call was inactive.

Regarding `BrCc1cccc(Oc2ccccc2)c1`, the compound was classed as inactive.

Regarding `COc1ccc(CCN2CCC(Nc3nc4ccccc4n3Cc3ccc(F)cc3)CC2)cc1`, the compound was called inactive.

For `CCCCC(CC)(CO)CO`, the compound was called inactive.

In the case of `OCCOCCN1CCN(C2=Nc3ccccc3Sc3ccccc32)CC1`, the AC50 was 135 µM (active).

Turning to `NCCNc1cccc2ccccc12`, the outcome was inactive.

For `CCCCCC(=O)CC`, the compound was called inactive.

As to `CCCSc1ccc2nc(NC(=O)OC)[nH]c2c1`, the compound was classed as inactive.

`CC=Cc1ccc(OC)c(OC)c1`: the outcome was inactive.

Regarding `CN(C)C(=S)SC(=S)N(C)C`, the outcome was inactive.

For `CCCN(CCC)S(=O)(=O)c1ccc(C(=O)O)cc1`, the call was inactive.

Regarding `COC(=O)c1ccc(C)cc1C1=NC(C)(C(C)C)C(=O)N1` (stereo not given) (tested in a mixture with another compound), the outcome was inactive.

On to `C=CC(=C)CCCC(C)(C)OC(C)=O`, for which the compound was called inactive.
